Source: PubChem BioAssay (NCI)
The panel holds about 79,000 compounds, 15% with a hit somewhere; the sample as a whole holds those more often. Calls of active or inactive are those of the source. Rule as the data show it: active = growth inhibition above about 70%; inactive = the rest.

What was measured:
[1] = NCI Yeast Anticancer Drug Screen. Data for the rad52 strain (AID 147);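 also: 0% = growth of vehicle-treated control cultures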; conditions: S. cerevisiae rad52 mutant growth inhibition, active compounds read high
Summary of the method: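 The repair-mutant yeast strain was incubated with compounds, then growth was read and inhibition derived relative to vehicle.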

[2] = NCI Yeast Anticancer Drug Screen. Data for the wt1 strain (AID 149);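 also: 0% = growth of vehicle-treated wt1 cultures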; conditions: S. cerevisiae wt1 strain (SPY 50644) growth inhibition, active compounds read high
Summary of the method: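 The wt1 strain was treated with compounds, and growth was compared with vehicle-treated cultures to give inhibition.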

[3] = NCI Yeast Anticancer Drug Screen. Data for the rad50EPP+ strain (AID 151);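 also: 0% = growth of vehicle-treated control cultures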; conditions: S. cerevisiae rad50 mutant strain, active compounds read high
Summary of the method: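 Vehicle-normalised growth inhibition; rad50EPP+ yeast strain, altered in DNA damage repair, compound-treated.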

[4] = NCI Yeast Anticancer Drug Screen. Data for the rad50 strain (AID 155);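 also: 0% = growth of vehicle-only cultures of the same strain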; conditions: S. cerevisiae rad50 strain growth inhibition, active compounds read high
Summary of the method: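 Cells are treated with compound, grown, and their growth is then scored against vehicle-only cultures of the same repair-deficient yeast strain.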

[5] = NCI Yeast Anticancer Drug Screen. Data for the mec2-1 strain (AID 157); conditions: S. cerevisiae mec2-1 strain, active compounds read high
Summary of the method: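 Mutant yeast (mec2-1) grown with compound; growth inhibition relative to vehicle control reported.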

[6] = NCI Yeast Anticancer Drug Screen. Data for the rad14 strain (AID 159);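 also: 0% = growth of vehicle-treated control cultures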; conditions: S. cerevisiae rad14 strain growth inhibition, active compounds read high
Summary of the method: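 Readout: yeast growth inhibition, referenced to vehicle-only cultures. Strain bears a defined alteration in DNA damage repair.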

[7] = NCI Yeast Anticancer Drug Screen. Data for the sgs1 mgt1 strain (AID 161);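 also: 0% = growth of cultures given vehicle only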; conditions: S. cerevisiae sgs1 mgt1 strain, active compounds read high
Summary of the method: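 Compounds are added to genetically altered yeast, and growth is compared with cultures given vehicle alone to give percent inhibition.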

[8] = NCI Yeast Anticancer Drug Screen. Data for the CLN2oe strain (AID 163);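 also: 0% = growth of vehicle-only control cultures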; conditions: S. cerevisiae CLN2oe strain, active compounds read high
Summary of the method: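 Compounds are applied to yeast harbouring a defined cell-cycle control change; reduced growth compared with vehicle-treated controls gives the value.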

[9] = NCI Yeast Anticancer Drug Screen. Data for the cln2 rad14 strain (AID 165);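 also: 0% = growth equal to vehicle treated cultures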; conditions: S. cerevisiae cln2 rad14 strain, active compounds read high
Summary of the method: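 Readout is yeast growth inhibition versus vehicle-treated controls, using a strain with cln2 and rad14 alterations exposed to compound.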

[10] = NCI Yeast Anticancer Drug Screen. Data for the bub3 strain (AID 167); conditions: S. cerevisiae bub3 mutant strain, active compounds read high
Summary of the method: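 Part of a panel of yeast mutants defective in DNA damage repair or cell cycle regulation. Each strain is grown with compound, and inhibition is calculated relative to solvent-treated cultures.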

[11] = NCI Yeast Anticancer Drug Screen. Data for the wt2 strain (AID 169);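 also: 0% = growth of vehicle-treated yeast cultures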; conditions: S. cerevisiae wt2 strain growth inhibition, active compounds read high
Summary of the method: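 Against vehicle-treated controls, the growth of yeast exposed to each compound was compared, and the inhibition was recorded.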

[12] = NCI Yeast Anticancer Drug Screen. Data for the mlh1 strain (AID 171);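 also: 0% = growth of vehicle-treated control cultures of the same strain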; conditions: S. cerevisiae mlh1 strain growth inhibition, active compounds read high
Summary of the method: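 Measured: yeast growth. Reference: vehicle-treated controls. Organism: strain with a defined alteration affecting DNA damage repair or cell cycle control, treated with compound.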

[13] = NCI Yeast Anticancer Drug Screen. Data for the sgs1 strain (AID 173);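 also: 0% = growth of vehicle-only control cultures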; conditions: S. cerevisiae sgs1 mutant, active compounds read high
Summary of the method: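 Each compound was added to cultures of the altered yeast strain. Growth was recorded, and inhibition was derived by comparison with vehicle controls.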

[14] = NCI Yeast Anticancer Drug Screen. Data for the mlh1 rad18 strain (AID 175); conditions: S. cerevisiae mlh1 rad18 strain growth inhibition, active compounds read high
Summary of the method: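 Genetically defined yeast (DNA repair-deficient) exposed to compounds; growth inhibition determined relative to vehicle.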

[15] = NCI Yeast Anticancer Drug Screen. Data for the rad18 strain (AID 177); conditions: S. cerevisiae rad18 mutant growth inhibition, active compounds read high
Summary of the method: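 Vehicle-treated cultures served as the baseline for scoring compound-induced growth inhibition in DNA-repair-mutant yeast.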

[16] = at 5.0 µM (retest, dose inferred, filed as 0.5)
[17] = at 50.0 µM (retest, dose inferred, filed as 5.0)

Measured: growth inhibition

Cc1ccc(SSc2ccc(C)cc2[N+](=O)[O-])c([N+](=O)[O-])c1
inactive: [1]; at 1.2 µM 5% | [1]; at 3.7 µM 19% | [1]; at 11.0 µM 38% | [2]; at 1.2 µM -2% | [2]; at 3.7 µM 4% | [2]; at 11.0 µM 16% | [2]; at 33.0 µM 50% | [3]; at 1.2 µM 7% | [3]; at 3.7 µM 16% | [3]; at 11.0 µM 48% | [4]; at 1.2 µM 8% | [4]; at 3.7 µM 15% | [4]; [16] 54% | [4]; at 11.0 µM 33% | [4]; at 33.0 µM 68% | [4]; at 50.0 µM 69.5% | [5]; at 1.2 µM -5% | [5]; at 3.7 µM 2% | [5]; [16] 57% | [5]; at 11.0 µM 26% | [5]; at 33.0 µM 66% | [6]; at 1.2 µM -6% | [6]; at 3.7 µM -10% | [6]; at 11.0 µM 10% | [7]; [16] -8% | [8]; at 1.2 µM -11% | [8]; at 3.7 µM 0% | [8]; at 11.0 µM -9% | [8]; at 33.0 µM -5% | [9]; [16] 37% | [10]; at 1.2 µM -3% | [10]; at 3.7 µM -3% | [10]; [16] 26% | [10]; at 11.0 µM 2% | [11]; at 1.2 µM -15% | [11]; at 3.7 µM -6% | [11]; at 11.0 µM 21% | [12]; at 1.2 µM -14% | [12]; at 3.7 µM -8% | [12]; at 11.0 µM -1% | [12]; at 33.0 µM 66% | [13]; at 1.2 µM 0% | [13]; at 3.7 µM 14% | [13]; at 11.0 µM 46% | [14]; [16] 35% | [14]; at 50.0 µM 44.7% | [15]; at 1.2 µM -18% | [15]; at 3.7 µM -14% | [15]; at 11.0 µM 19% | [15]; at 33.0 µM 53%
active: [1]; at 33.0 µM 77% | [1]; at 100.0 µM 86% | [2]; at 100.0 µM 83% | [3]; at 33.0 µM 90% | [3]; at 100.0 µM 87% | [4]; [17] 90% | [4]; at 100.0 µM 86% | [5]; [17] 94% | [5]; at 50.0 µM 78.7% | [5]; at 100.0 µM 86% | [6]; at 33.0 µM 74% | [6]; at 100.0 µM 85% | [7]; [17] 95% | [8]; at 100.0 µM 72% | [9]; [17] 86% | [10]; at 33.0 µM 84% | [10]; [17] 94% | [10]; at 100.0 µM 87% | [11]; at 33.0 µM 82% | [11]; at 100.0 µM 85% | [12]; at 100.0 µM 87% | [13]; at 33.0 µM 91% | [13]; at 100.0 µM 86% | [14]; [17] 80% | [15]; at 100.0 µM 83%

COc1cc(C(C)(C)C)cc(OC)c1C(O)(c1c(OC)cc(C(C)(C)C)cc1OC)c1c(OC)cc(C(C)(C)C)cc1OC
active: [1]; at 11.0 µM 88% | [1]; at 33.0 µM 92% | [1]; at 100.0 µM 84% | [2]; at 11.0 µM 93% | [2]; at 33.0 µM 94% | [2]; at 100.0 µM 91% | [3]; at 11.0 µM 87% | [3]; at 33.0 µM 92% | [3]; at 100.0 µM 83% | [4]; at 11.0 µM 92% | [4]; at 33.0 µM 93% | [4]; [17] 94% | [4]; at 50.0 µM 78% | [4]; at 100.0 µM 88% | [5]; [16] 81% | [5]; at 11.0 µM 90% | [5]; at 33.0 µM 94% | [5]; [17] 96% | [5]; at 50.0 µM 79.7% | [5]; at 100.0 µM 90% | [6]; at 11.0 µM 88% | [6]; at 33.0 µM 91% | [6]; at 100.0 µM 86% | [8]; at 11.0 µM 87% | [8]; at 33.0 µM 93% | [8]; at 100.0 µM 89% | [9]; [17] 96% | [9]; at 50.0 µM 77.3% | [10]; [16] 76% | [10]; at 11.0 µM 92% | [10]; at 33.0 µM 94% | [10]; [17] 96% | [10]; at 50.0 µM 75.8% | [10]; at 100.0 µM 85% | [11]; at 11.0 µM 92% | [11]; at 33.0 µM 94% | [11]; at 100.0 µM 82% | [12]; at 11.0 µM 89% | [12]; at 33.0 µM 94% | [12]; at 100.0 µM 88% | [13]; at 11.0 µM 95% | [13]; at 33.0 µM 95% | [13]; at 100.0 µM 89% | [14]; [17] 93% | [14]; at 50.0 µM 76.1% | [15]; at 11.0 µM 93% | [15]; at 33.0 µM 94% | [15]; at 100.0 µM 87%
inactive: [1]; at 1.2 µM -10% | [1]; at 3.7 µM 33% | [2]; at 1.2 µM 4% | [2]; at 3.7 µM 42% | [3]; at 1.2 µM -1% | [3]; at 3.7 µM 14% | [4]; at 1.2 µM 25% | [4]; at 3.7 µM 30% | [4]; [16] 33% | [5]; at 1.2 µM -22% | [5]; at 3.7 µM 32% | [6]; at 1.2 µM -24% | [6]; at 3.7 µM -28% | [8]; at 1.2 µM 31% | [8]; at 3.7 µM 45% | [9]; [16] 47% | [10]; at 1.2 µM -25% | [10]; at 3.7 µM 44% | [11]; at 1.2 µM -17% | [11]; at 3.7 µM 15% | [12]; at 1.2 µM -19% | [12]; at 3.7 µM -12% | [13]; at 1.2 µM -3% | [13]; at 3.7 µM 4% | [14]; [16] 15% | [15]; at 1.2 µM -4% | [15]; at 3.7 µM 10%
